Assay results reported in PubChem BioAssay AID488857 (Sanford-Burnham Center for Chemical Genomics, 2010).
Hit rate of the full screen: of about 1,400 compounds, about 560 (40%) were called active. The set was probably picked from earlier hits. The list shows a part of the results. Values without a mark were called inactive.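 The calls were made as follows: active = mean inhibition over duplicate tests at 10 µM above 50%; inactive = the rest.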

test: ASC/caspase-1 reporter retest in S. cerevisiae at one dose, specificity check for NALP1 project (AID 488857); conditions: S. cerevisiae ASC/Caspase-1, beta-galactosidase luminescence, 24 h; at 10 µM; active compounds read high

Row | SMILES | inhibition
1 | CCOc1cc(CNCCc2c[nH]c3ccccc23)cc(Cl)c1OCC | 43.5%
2 | COc1cc2c(cc1OC)CN(c1ccc([N+](=O)[O-])c(C(F)(F)F)c1)CC2 | 69% (active)
3 | Cc1ccc(-c2nc(N3CCOCC3)s[n+]2-c2ccccc2)cc1 | 61.9% (active)
4 | Cc1ccc(S(=O)(=O)NC(CC(=O)N2CCC3(CC2)OCCO3)c2ccco2)cc1 (centres undefined) | 31.6%
5 | O=C1/C(=C/c2cc3c(cc2Cl)OCO3)N2CCC1CC2 | 55% (active)
6 | CC(C)NS(=O)(=O)c1ccc(OCC(=O)N2CCN(C)CC2)cc1 | 17.6%
7 | Clc1ccc2nc3c(c(-c4ccccc4)c2c1)CNCC3 | 57% (active)
8 | CC(Cc1ccccc1Sc1ccccc1)N(C)C (centres undefined) | 42.8%
9 | Cc1ccc(/C=C2\C(=O)NC(=O)N(CC3CCCO3)C2=O)s1 (centres undefined) | 46.5%
10 | CN1/C(=C\C=C\C2=[N+](C)c3ccc4ccccc4c3C2(C)C)C(C)(C)c2ccccc21 | 99.7% (active)
11 | CC1CCCC(C)N1/N=C/c1c[nH]c2ccc(Br)cc12 (centres undefined) | 45.3%
12 | C[C@H]1C[C@@H](C)C(=O)[C@@H]([C@H](O)CC2CC(=O)NC(=O)C2)C1 | 98.8% (active)
13 | Nc1ccc(C2(c3ccc(N)cc3)CN3CCC2CC3)cc1 | 35%
14 | CSc1ncc(Cl)c(C(=O)O)n1 (tested in a mixture with another compound) | 35.1%
15 | N#CCCn1cc(C(=O)NCc2ccccc2)c(-c2ccccc2)n1 | 39.2%
16 | Cc1ccc(Cn2cc(C=O)c(-c3ccc(C)cc3)n2)cc1 | 67.5% (active)
17 | Cc1cccc(N2C(=O)NC(=O)/C(=C/c3ccc([N+](=O)[O-])o3)C2=O)c1 | 45%
18 | Cc1cc2ccccn2c1C(C[N+](=O)[O-])c1c(F)cccc1Cl (centres undefined) | 52.8% (active)
19 | c1ccc2sc(NC3=NCCN3)nc2c1 | 100% (active)
20 | CC1(C)C[C@H]2C=C(C=O)[C@]3(C=O)C[C@]3(C)[C@H]2C1 | 81.3% (active)

Row | SMILES | inhibition
21 | O=C(c1ccccc1)C(CN1CCCC1)c1ccccc1 (centres undefined) | 25.8%
22 | Cc1ccc(C)c(NC(=S)NCCc2cnc[nH]2)c1 | 42.5%
23 | COc1cc(/C=C(/C)[N+](=O)[O-])ccc1OCc1ccccc1Cl | 80.2% (active)
24 | CN[C@H]1C[C@H]2O[C@@](C)([C@H]1OC)n1c3ccccc3c3c4c(c5c6ccccc6n2c5c31)C(=O)NC4 | 99.2% (active)
25 | CC(C)CCn1c(=O)c(C(=O)NCc2ccco2)c(O)c2ccccc21 | 44.8%
26 | Fc1ccc(C(OCCN2CCCC2)c2ccc(Br)cc2)cc1 (centres undefined) | 53.5% (active)
27 | CCCCN(Cc1ccccc1)C1CCN(CCc2ccccc2)CC1 | 52.6% (active)
28 | CC(Cc1ccccc1)NC(=O)/C=C/c1ccc(Cl)cc1 (centres undefined) | 71.7% (active)
29 | COCCNCCOc1ccc(C(C)(C)c2ccccc2)cc1 | 52.3% (active)
30 | O=C1/C(=C/c2cccc([N+](=O)[O-])c2)N2CCC1CC2 | 51.1% (active)
31 | CNC(=O)Oc1ccc2ncccc2c1 | 42.4%
32 | CN1C2CCC1/C(=C/c1ccccn1)C(=O)/C2=C\c1ccccn1 | 96.9% (active)
33 | CCCCCn1c(=O)c(C(=O)Nc2nc3ccccc3[nH]2)c(O)c2ccccc21 | 36.8%
34 | O=C(c1cc2c(s1)-c1ccccc1OC2)N1CCC2(CC1)OCCO2 | 53.8% (active)
35 | Nc1c2c(nc3sc4c(c13)CCCCC4)CCCC2 | 91.1% (active)
36 | CCOCCN1CCN(c2nnc3n2-c2ccc(Cl)cc2C(c2ccccc2Cl)=NC3)CC1 | 30.9%
37 | Nc1cc(Cl)c2nonc2c1[N+](=O)[O-] | 57.1% (active)
38 | CN1CCN(c2ccc(N)c(N3CCN(C)CC3)c2)CC1 | 31.1%
39 | Nc1c2c(nc3sc4c(c13)CCCC4)CCCCC2 | 58.4% (active)
